{"source": "PubChem BioAssay AID504683", "about": "(Southern Research Specialized Biocontainment Screening …, 2011)", "note": "Measured potencies and affinities stand elsewhere. Activity calls are given as the source filed them. The rule behind the calls is not given here.", "data": [{"experiment": "cytotoxicity control, cell-based, set 2 (AID 504683)", "details": "THP-1 human monocytes; series mostly up to 100 µM", "values": [{"smiles": "CC1CCN(C(=O)C2CCN(c3nnc(-n4cccc4)s3)CC2)CC1", "outcome": "inactive"}, {"smiles": "O=C(CSc1nc(O)cc(=O)[nH]1)Nc1ccccc1", "outcome": "inactive"}, {"smiles": "Cc1nc(SCC(N)=O)[nH]c(=O)c1C", "outcome": "inactive"}, {"smiles": "O=C(CSc1nccc(=O)[nH]1)Nc1ccc(Oc2ccccc2)cc1", "outcome": "inactive"}, {"smiles": "COc1cc(NC(=O)C/C(C)=N/NC(=O)c2ccccn2)c(OC)cc1Cl", "outcome": "inactive"}, {"smiles": "O=C(CSc1nccc(=O)[nH]1)Nc1ccc(N2CCOCC2)cc1", "outcome": "inactive"}, {"smiles": "O=C(CSc1ncccn1)NC1CCCCC1", "outcome": "inactive"}, {"smiles": "COC(=O)CCc1nc2c(C#N)c(-c3ccc(Cl)cc3)ccn2n1", "outcome": "inactive"}, {"smiles": "O=c1[nH]c(=S)[nH]c2ccccc12", "outcome": "inactive"}, {"smiles": "Cc1nc(SCC(=O)N(C)c2ccccc2)[nH]c(=O)c1C", "outcome": "inactive"}, {"smiles": "CCOC(=O)COc1ccc(/C=C2\\NC(=S)N(CC)C2=O)cc1", "outcome": "inactive"}, {"smiles": "Cc1cc(=O)[nH]c(=S)[nH]1", "outcome": "inactive"}, {"smiles": "CC(=NCc1ccc2c(c1)OCO2)C1=C(O)c2ccccc2C1=O", "outcome": "inactive"}, {"smiles": "Cc1[nH]c(=S)[nH]c(=O)c1C", "outcome": "inactive"}, {"smiles": "Cc1cc(=O)[nH]c(SCC(=O)Nc2ccccc2)n1", "outcome": "inactive"}, {"smiles": "Cc1ccc(NC(=O)C2C3/C=C\\CCCCC32)cc1C", "note": "(stereo not drawn)", "outcome": "inactive"}, {"smiles": "Cc1c[nH]c(=S)[nH]c1=O", "outcome": "inactive"}, {"smiles": "O=C(CSc1ccccn1)NC1CCCCC1", "outcome": "inactive"}, {"smiles": "COC(=O)C1CC(=O)N(c2ccc(OCc3ccccc3Cl)cc2)C1", "note": "(stereo not drawn)", "outcome": "inactive"}, {"smiles": "COC(=O)c1ccc(CNc2c(N3CCCC3)c(=O)c2=O)cc1", "outcome": "inactive"}, {"smiles": "Cc1nc(SCc2ccccc2Cl)[nH]c(=O)c1C", "outcome": "inactive"}, {"smiles": "Cc1ccc(NC(=O)COC(=O)CCc2c[nH]c3ccccc23)cc1[N+](=O)[O-]", "outcome": "inactive"}, {"smiles": "O=C(CSc1nc2ccccc2c(=O)[nH]1)NCc1ccc(Cl)cc1", "outcome": "inactive"}, {"smiles": "O=C(/C=C\\c1cccs1)N1CCN(Cc2ccc3c(c2)OCO3)CC1", "outcome": "inactive"}, {"smiles": "Cc1nc(SCC(=O)NC2CCCCC2)[nH]c(=O)c1C", "outcome": "inactive"}, {"smiles": "O=C(CSc1nc2ccccc2c(=O)[nH]1)NC1CCCCC1", "outcome": "inactive"}, {"smiles": "COC(=O)C(C)Oc1ccc(-c2nccc(-c3ccccn3)n2)cc1", "note": "(stereo not drawn)", "outcome": "inactive"}, {"smiles": "COC(=O)C(C)Oc1ccc(Cc2ncc(C(F)(F)F)cc2Cl)cc1", "note": "(stereo not drawn)", "outcome": "inactive"}, {"smiles": "CCOC(=O)CSc1nc(C)c(C)c(=O)[nH]1", "outcome": "inactive"}, {"smiles": "CCSc1nc2ccccc2c(=O)[nH]1", "outcome": "inactive"}, {"smiles": "CCOC1OC(=O)C(Cl)=C1Nc1ccccc1C", "note": "(stereo not drawn)", "outcome": "inactive"}, {"smiles": "CCSc1nc(C)c(C)c(=O)[nH]1", "outcome": "inactive"}, {"smiles": "CCc1ccc(/C=C2/C(=O)N(C)C(=S)N2CC(=O)OC)s1", "outcome": "inactive"}]}]}
